# Measurements published in PubChem BioAssay (EPA / NIEHS).
# Several values for one entry are separate records, joined by “and”; a condition that tells them apart may be missing. Equal values may be shown once. Activity calls are given as the source filed them. The calls were made as follows: active = hit-call score of the fitted dose curve at least 0.9, where 1 is the maximum; inactive = score below 0.9.
# Test: CCTE_Shafer_MEA_acute_cross_correlation_area: CCTE's Neural Acute Assay for Area of Cross Correlation, Shafer Lab (AID 2284024);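 also: curves fitted for loss of cross-correlation area so actives lower synchrony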
# Protocol: CCTE_Shafer_MEA_acute assay is conducted using Axion Biosystems 48 well microelectrode array (MEA) plates and Maestro recording system. Each well of the MEA plate contains a grid of 16 microelectrodes embedded in the culture surface. Electrically active cells, such as neurons, can be cultured over the electrodes, and electrical activity in these cells can be recorded extracellularly. The spontaneous firing of neurons is captured from each electrode on a microsecond timescale providing both temporally and spatially precise data. […] The CCTE_Shafer_MEA_acute assay uses primary cultures of rat cortical neurons. As these cultures mature over time, neural networks develop functional activity and form cohesive networks in which electrical activity can be highly coordinated. Baseline 40-minute recordings are made on days post-plating 13 or 15, followed by a secondary 40-minute recording after chemical exposure.CCTE_Shafer_MEA_acute_cross_correlation_area is a component of the CCTE_Shafer_MEA_acute assay. It measures the area under the well-wide pooled inter-electrode cross-correlation of action potential firing (not normalized to auto-correlations) within a window centered around 0 for the phase lag during a recording in a microelectrode array (MEA) using Axion Biosystems Maestro 768 channel amplifier with the AxIS adaptive spike detector. The recordings before and after chemical treatment are used to calculate a percent change in the cross correlation area in each well.Data from the assay component CCTE_Shafer_MEA_acute_cross_correlation_area was analyzed into 1 assay endpoint. This assay endpoint, CCTE_Shafer_MEA_acute_cross_correlation_area, was analyzed in the negative analysis fitting direction relative to DMSO as the negative control and baseline of activity. Using a type of functional reporter, gain or loss-of-signal activity can be used to understand electrical activity.
# Spontaneous activity in the cortical cultures was recorded using an Axion Biosystems Maestro 768 channel amplifier and Axion Integrated Studios (AxIS) v1.8 (or later) software. The amplifier recorded from all channels simultaneously (gain = 1200 x; sampling rate = 12.5 kHz/channel): raw signals were filtered with a Butterworth band-pass filter (300-5000 Hz), which filters out slower local field potentials leaving only fast potentials, i.e., "spikes", arising from extracellular currents associated with action potentials (Pine 2006; Wheeler and Nam 2011). On-line spike detection of filtered signals was conducted with the AxIS adaptive spike detector, using a threshold of 8x the root mean squared (rms) noise on each channel. Any electrodes with rms noise levels greater than 5 uV were grounded (e.g., no data were recorded). Once grounded, an electrode was grounded for the duration of the experiment. All recordings were conducted at 37 C. Wells were deemed usable if on the day of the exposure >/= 10 electrodes were active (defined as >/= 5 spikes/min). On DIV 13 or 15, a minimum of three wells from one cortical culture preparation were treated with each compound (0.03-40 uM). Prior to recording baseline activity, each mwMEA plate was placed in the Maestro at 37 C and allowed to sit for 20 min while firing rates stabilized. Baseline activity (40 min) was recorded before the addition of each compound. An additional 40 min of spontaneous activity was recorded in the presence of each compound. Changes in network parameters relative to baseline were assessed following compound treatment.
Compound,outcome,AC50
CCCCCOC(=O)c1ccccc1C(=O)OCCCCC,inactive,–
CCN(CC)CCO,inactive,–
O=[N+]([O-])c1ccc(Oc2ccc(Cl)cc2Cl)cc1,inactive,–
COC(=O)Nc1nc2ccccc2[nH]1,inactive,–
CC(C)COC(=O)c1ccccc1C(=O)OCC(C)C,inactive,–
CCN(CC)N=O,inactive,–
O=P(OCCCl)(OCCCl)OCCCl,inactive,–
CC(C)(O)c1cnn2c(-c3ccc(F)c(-c4c(F)cccc4C#N)c3)cnc2n1,inactive,–
ClC1=C(Cl)[C@]2(Cl)[C@H]3[C@H]([C@@H]4C=C[C@H]3C4)[C@@]1(Cl)C2(Cl)Cl,inactive,–
CC(C)(OOC(C)(C)c1ccccc1)c1ccccc1,inactive,–
CC(C)(C)C(O)(CCc1ccc(Cl)cc1)Cn1cncn1 (stereo not given),inactive,–
O=C(Oc1ccc(Br)cc1)N1CCN2CCC1CC2,inactive,–
CCC[CH2][Sn]([Cl])([CH2]CCC)[CH2]CCC,–,16.8 nM (active) and 54 nM (active)
N#CC(Br)Br,inactive,–
Clc1ccc(C(c2ccc(Cl)cc2)C(Cl)(Cl)Cl)cc1,inactive,–
O=Cc1ccco1,inactive,–
Cc1cc(N=Nc2ccccc2C)ccc1N,inactive,–
Clc1ccc(C(c2ccc(Cl)cc2)C(Cl)Cl)cc1,inactive,–
O=[N+]([O-])C(Br)(CO)CO,inactive,–
Cc1ccc(N)c(N)c1,inactive,–
[Cl-].[Cl-].[Hg+2],inactive,–
ClCCOCCCl,inactive,–
O=C(N[C@H](c1ccccc1)[C@@H]1CN2CCC1CC2)c1c(Cl)ccc(C(F)(F)F)c1Cl,inactive,–
CCCCCCCCn1sccc1=O,inactive,–
c1ccc(N=Nc2ccccc2)cc1,inactive,–
CCCCOC(=O)c1ccccc1C(=O)OCc1ccccc1,inactive,–
ClC1=C(Cl)C2(Cl)C3C(Cl)C=CC3C1(Cl)C2(Cl)Cl (stereo not given),–,4.37 µM (active)
c1ccc(NNc2ccccc2)cc1,inactive,–
CCC(C)c1ccc(O)cc1 (stereo not given),inactive,–
C[N+](C)(C)CC1CO1 (stereo not given),inactive,–
